Screening results (PubChem BioAssay)
Shown is part of a subset that was picked to be rich in hits.
PRC2 inh = EZH2 (human) methyltransferase inhibition | Q15910 | PRC2 H3K27 methylation, DELFIA TRF, 1 h | inhibition, % at 12.5 µM | hit rate 0.35% among 57,000;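 active means mean inhibition of replicates at least 50% and every single replicate also reaching 50%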;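 further: dimethyl H3K27 on biotinylated H3 21-44 peptide detected by antibody; plate controls were median neutral control wells for no effect and median positive control wells for full effect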
Target sequence (Q15910 whole entry, looked up): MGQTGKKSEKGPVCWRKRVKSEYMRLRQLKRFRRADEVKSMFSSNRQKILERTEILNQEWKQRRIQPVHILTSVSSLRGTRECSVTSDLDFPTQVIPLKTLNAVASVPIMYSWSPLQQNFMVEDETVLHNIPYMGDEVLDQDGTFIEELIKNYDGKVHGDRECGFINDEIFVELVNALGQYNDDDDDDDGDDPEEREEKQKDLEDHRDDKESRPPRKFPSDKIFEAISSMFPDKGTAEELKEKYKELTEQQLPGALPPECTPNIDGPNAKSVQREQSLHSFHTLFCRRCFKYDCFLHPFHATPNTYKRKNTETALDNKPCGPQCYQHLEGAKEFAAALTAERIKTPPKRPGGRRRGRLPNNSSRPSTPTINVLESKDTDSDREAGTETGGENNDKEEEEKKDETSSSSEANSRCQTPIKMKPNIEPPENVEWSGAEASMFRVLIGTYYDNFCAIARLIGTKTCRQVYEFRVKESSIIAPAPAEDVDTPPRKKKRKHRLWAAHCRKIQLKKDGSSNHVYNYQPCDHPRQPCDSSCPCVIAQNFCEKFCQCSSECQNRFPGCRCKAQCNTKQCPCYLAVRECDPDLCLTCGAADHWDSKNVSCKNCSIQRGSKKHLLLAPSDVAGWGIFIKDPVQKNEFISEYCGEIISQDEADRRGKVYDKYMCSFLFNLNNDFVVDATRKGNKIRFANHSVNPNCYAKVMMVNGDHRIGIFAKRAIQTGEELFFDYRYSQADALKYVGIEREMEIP
Numbers without * were called inactive.

For C[C@H](CO)N1C[C@H](C)[C@H](CN(C)Cc2ccc3c(c2)OCO3)Oc2c(NC(=O)C3CCOCC3)cccc2C1=O the results were PRC2 inh -10.
For CO[C@@H]1CN(C)C(=O)c2cc(NC(=O)Nc3c(C)noc3C)ccc2OC[C@@H](C)N(CCC(F)(F)F)C[C@H]1C the results were PRC2 inh 6.
For C[C@H]1CN([C@@H](C)CO)C(=O)Cc2cc(NC(=O)Nc3ccc(C(F)(F)F)cc3)ccc2O[C@@H]1CN(C)C the results were PRC2 inh 2.
For CC(C)CC#Cc1ccc2c(c1)O[C@@H](CN(C)Cc1ccccc1)[C@@H](C)CN([C@H](C)CO)S2(=O)=O the results were PRC2 inh 31.
`Cc1ccccc1S(=O)(=O)N[C@@H]1CC[C@@H](CCn2cc(-c3ccc(F)cc3)nn2)O[C@@H]1CO` gave PRC2 inh -7.
O=C(CSc1n[nH]c(-c2ccc(Cl)cc2Cl)n1)Nc1ccccc1F was read as PRC2 inh -5.
C[C@@H](O)C#Cc1cnc2c(c1)C(=O)N([C@@H](C)CO)C[C@H](C)[C@@H](CN(C)C(=O)Cc1ccccn1)O2 was read as PRC2 inh -2.
`Cc1cc(C)nc(NS(=O)(=O)c2ccc(N)cc2)n1` gave PRC2 inh 8.
CC(C)=CCN(CC#Cc1ccccc1)[C@H](CO)c1ccccc1 was read as PRC2 inh 66*.
Screening CC(=O)c1c(C)oc2ccc(N(C(=O)c3ccncc3)S(=O)(=O)c3ccc(F)cc3C)cc12 returned PRC2 inh 13.
C[C@H](CO)N1C[C@H](C)[C@H](CN(C)Cc2ccc(-c3ccccc3)cc2)Oc2ccc(NS(=O)(=O)c3cccs3)cc2C1=O was read as PRC2 inh 25.
CCCNC(=O)N1C[C@@H](C)[C@H](OC)CN(C)C(=O)c2ccc(NS(=O)(=O)CC(F)(F)F)cc2OC[C@H]1C was read as PRC2 inh 8.
`CCN1C(=O)CS/C1=N\N1CCOCC1` gave PRC2 inh -9.
Screening COc1cc(O)c2c(=O)c(OC3OC(CO[C@@H]4O[C@@H](C)[C@H](O)[C@@H](O[C@@H]5O[C@@H](C)[C@H](O)[C@@H](O)[C@H]5O)[C@H]4O)C(O)C(O)C3O)c(-c3ccc(O)cc3)oc2c1 (stereo not given in full) returned PRC2 inh 8.
`C[C@H]1CN([C@@H](C)CO)C(=O)c2cc(Br)cnc2O[C@@H]1CN(C)Cc1cccc(F)c1` gave PRC2 inh -6.
For O=C(CSc1nc2ccccc2c(=O)[nH]1)Nc1ccc(Br)c(Cl)c1 the results were PRC2 inh 55*.
Screening O=c1c(O[C@@H]2OC[C@H](O)[C@H](O)[C@H]2O)c(-c2ccc(O)c(O)c2)oc2cc(O)cc(O)c12 returned PRC2 inh 69*.
For O=C1CC(c2ccc(O)cc2)Oc2cc(O[C@@H]3O[C@H](CO)[C@@H](O)[C@H](O)[C@H]3O)cc(O)c21 (stereo not given in full) the results were PRC2 inh -2.
For COc1ccc(CNC(=O)C[C@@H]2C=C[C@H](NC(=O)Nc3ccc4c(c3)OCO4)[C@H](CO)O2)cc1 the results were PRC2 inh -8.
Screening CNC[C@@H]1Oc2c(NC(=O)C3CCCCC3)cccc2C(=O)N([C@H](C)CO)C[C@H]1C returned PRC2 inh -12.
Screening CCOc1ccccc1C1CC(=O)NC(C)=C1C(=O)OCC1CCCCC1 (stereo not given) returned PRC2 inh 4.
For CCCNC(=O)N(C)C[C@@H]1Oc2ncc(C#C[C@@H](C)O)cc2C(=O)N([C@@H](C)CO)C[C@@H]1C the results were PRC2 inh -19.
Screening O=C(C[C@@H]1C=C[C@H](NC(=O)c2cccc(F)c2)[C@H](CO)O1)NCCN1CCCC1 returned PRC2 inh 1.
Screening C[C@@H]1CN([C@@H](C)CO)C(=O)c2cccc(NC(=O)NC3CCCCC3)c2O[C@H]1CN(C)Cc1ccncc1 returned PRC2 inh -12.
CCCNC(=O)C[C@@H]1C[C@H]2c3cc(NS(=O)(=O)c4ccc(F)cc4)ccc3O[C@H]2[C@H](CO)O1 was read as PRC2 inh -14.
For N#Cc1c(NC(=O)CSc2n[nH]c(-c3ccc(Cl)cc3Cl)n2)sc2c1CCCC2 the results were PRC2 inh 52*.
`Cc1ccc(S(=O)(=O)NC(C)C(=O)Nc2cccc(C(F)(F)F)c2)cc1` (stereo not given) gave PRC2 inh -2.
`O=C(C[C@H]1CC[C@@H](NC(=O)Nc2cc(F)ccc2F)[C@@H](CO)O1)NCc1ccc2c(c1)OCO2` gave PRC2 inh 9.
N#Cc1c(-c2ccccc2)nc(SCC(=O)Nc2ccc(Oc3ccccc3)cc2)[nH]c1=O was read as PRC2 inh 87*.
`OC(CSc1ccncc1)CC(O)c1ccccc1` (stereo not given) gave PRC2 inh 7.
For O=c1c(O)c(-c2cc(O)c(O)c(O)c2)oc2cc(O)cc(O)c12 the results were PRC2 inh 93*.
`O=C(C[C@@H]1C[C@@H]2c3cc(NS(=O)(=O)c4ccc(F)cc4)ccc3O[C@@H]2[C@@H](CO)O1)NCC1CC1` gave PRC2 inh 17.
